Screens deposited in PubChem by National Center for Advancing Translational Sciences (NCATS).
In the library only some 19% were active in any assay of this set; here they are far more common.
DT40 TDP1 no CPT – qHTS for Inhibitors of human tyrosyl-DNA phosphodiesterase 1 (TDP1): qHTS in cells in absence of CPT; AID 686978, 2013; 420,000 tested, 15% active; DT40 Tdp1-/- hTDP1 cells, no CPT, ATP luminescence, 48 h; Potency, µM (top dose mostly 46.2 µM), without a hit: at the top dose activity change, negative = growth inhibition, most hits filed as inhibitors; also: potency is read from the fitted curve at half-maximal effect; % is scaled to controls: 0 for no effect and ±100 for the full control effect; nearly all actives have a fitted effect of over 55% in size
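No-CPT arm: Tdp1-/-;hTDP1 DT40 cells (400/well) plus compounds, incubated ≥48 hr at 37 °C. Readout CellTiter-Glo luminescence.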
DT40 TDP1 CPT – growth inhibition of DT40 Tdp1-/-;hTDP1 cells with camptothecin (screen for TDP1 inhibitors); 420,000 tested, 12% active; AID 686979; Potency, µM (highest dose often 46.2 µM), for the others: at the highest dose activity change, negative = growth inhibition, usual class: inhibitors; chicken DT40 Tdp1-/-;hTDP1 cells + 20 nM CPT, ATP luminescence, 48 h; also: potency is read from the fitted curve at half-maximal effect; % is scaled to controls: 0 for no effect and ±100 for the full control effect; nearly all actives have a fitted effect of over 55% in size
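Chicken DT40 Tdp1-/- cells stably complemented with human TDP1 were seeded at 400 cells/well in medium containing 20 nM camptothecin, exposed to pin-transferred compounds, and grown at 37 °C for at least 48 hr. Viability was read as ATP luminescence.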
Chronic BCR inh – inhibitors of chronic active B-cell receptor signaling | ABC-DLBCL IkBa-CBG/CBR reporter, luminescence ratio, 4 h | Potency, µM (doses to about 46.1 µM), inactives show at the highest dose activity change, negative = inhibition, most hits filed as inhibitors | 340,000 tested, 0.05% active | AID 493014; active = well fitted inhibition curve with a large enough effect in the signal ratio, with a control signal flat, not every such curve was filed as active; inconclusive = small, poorly fitted or top-dose-only effect, or effect the other way, or a change in a side signal; the % refers to the signal ratio;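 also: potency is read from the fitted curve at half-maximal effect; plate controls were basal doxycycline-induced cells for no effect and cells given 10 µM MG132 for full effect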
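TMD8 ABC-DLBCL cells carrying doxycycline-inducible green luciferase fused to IkappaBalpha plus unfused red luciferase were exposed to compounds (up to 46 uM) for 4 hrs at 37C. Activity came from the overlap-corrected green/red luminescence ratio.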
SW480 rereplic – induces DNA re-replication in SW480 colon adenocarcinoma cells. SW480 DNA re-replication, Hoechst DNA content imaging, 48 h. Potency, µM (top dose mostly 46.1 µM), without a hit: at the top dose re-replication activation, most hits filed as activators. 340,000 tested, 1.8% active. AID 624297; also: potency is read from the fitted curve at half-maximal effect; % of control where 0% means no effect; nearly all actives have a fitted effect of over 55% in size
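Per well, 250 cells were exposed to pinned compound for 48 hr. Nuclear DNA was visualised with Hoechst (40 min, 37 C) and total object intensity recorded by fluorescence scanning.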
MCF10A rerep – inducers of DNA re-replication in MCF 10A breast cells; MCF 10A DNA re-replication, Hoechst nuclear intensity, 48 h; Potency, µM (series often up to 46.1 µM), inactives show at the top dose activity, positive = re-replication, usual class: activators; 350,000 tested, 2.9% active; also: potency is read from the fitted curve at half-maximal effect; % of control where 0% means no effect; nearly all actives have a fitted effect of over 50% in size
IL1B secr inh – inflammasome signaling inhibition, IL-1 beta readout; THP-1 LPS/ATP IL-1B secretion, AlphaLISA, 16 h; active compounds read low; activity change, % at 57.5 µM; 360,000 tested, 4.7% active; in the data active = activity change below about -50%; inconclusive = mostly about -30% to -49%; also: % is scaled to controls: 0 for no effect and ±100 for the full control effect
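THP-1 cells pretreated 1 hr with compounds (up to 57.5 uM final), then stimulated with LPS (250 ng/mL final) plus ATP (1.25 mM final); secreted IL-1B measured by AlphaLISA after 16 hr, decreased signal indicating inhibition.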
An asterisk follows results filed as active; i = inactive; ? = inconclusive; . = not tested or not shown. Unless noted, calls follow the shape of the dose curve; as a rule, active = well fitted curve in the direction sought with a large enough effect; inconclusive = small, poorly fitted or top-dose-only effect, or another doubt; inactive = no such curve, though single readings can be large; an effect the other way counts as inactive or inconclusive.

SMILES | DT40 TDP1 no CPT | DT40 TDP1 CPT | Chronic BCR inh | SW480 rereplic | MCF10A rerep | IL1B secr inh
COc1ccc(CCC(=O)NO)cc1 | 15.8µM* | 11.2µM* | . | . | . | .
CCOC(CNc1ncnc2sc(-c3ccccc3)cc12)OCC | -28.8% | ? | -0.3% | -2.5% | 14.8% | 0.0
O=C1NC(=O)C(Cc2ccccc2)(C2CCN(Cc3cccn3-c3cccnc3)CC2)N1 (centres undefined) | -17.9% | 1.8% | . | . | . | .
N#Cc1ccc(CN2C(=O)NC3(CCCCCC3)C2=O)cc1 | -16.3% | -0.2% | 1.5% | -13.1% | 3.9% | 5.9
CC(=O)N1c2ccc(S(=O)(=O)N(C)c3cc(C)ccc3C)cc2CC1C (centres undefined) | 23.1µM* | ? | -1.4% | -2.2% | ? | 38.9
Cc1ccn2c(-c3csc(NCc4ccccc4)n3)c(C)nc2c1 | 14.6µM* | ? | 9.7% | -8.6% | ? | -20.8
CCCCCc1cc(=O)oc2c(C(CCN(CC)CC)c3ccc(N(C)C)cc3)c(OC)cc(OC)c12 (centres undefined) | 16.4µM* | ? | ? | 1.6% | -1.6% | 0.0
CCc1ccc(C(=O)c2cn(CC(=O)Nc3ccc4c(c3)OCO4)c3ccc(F)cc3c2=O)cc1 | ? | -24.6% | . | . | . | .
CCOc1ccc(CNC(=O)C2CCCN(c3nn4cc(-c5ccc(F)cc5)nc4s3)C2)cc1 (centres undefined) | 23.1µM* | 20.6µM* | . | . | . | .
CCOC(=O)C(CCc1ccccc1)NC(C)C(=O)N1Cc2cc(OC)c(OC)cc2CC1C(=O)O (centres undefined) | . | . | . | 1.7% | 12.3% | .
O=C(Cc1nc2ccccc2[nH]1)N/N=C/c1ccccc1 | -10.4% | ? | -1.6% | 20.6µM* | 11.6µM* | 5.2
Cc1onc(-c2ccccc2Cl)c1C(=O)OCC(=O)N1CCN(c2ccccc2)CC1 | 16.4µM* | ? | 2.8% | -4.0% | ? | 15.5
Cc1nn(Cc2ccc(F)cc2)c(C)c1NC(=O)c1nn(C)cc1Cl | ? | -15.5% | -1.2% | 0.7% | -1.0% | 0.6
COc1cc2[nH]c(=S)n(Cc3ccc(C)cc3)c(=O)c2cc1OC | ? | ? | -16.2% | 20.1% | 13µM* | 10.8
Cc1ccc(OC(=O)c2cc(-c3ccccc3)nc3ccc(C)cc23)cc1 | -0.7% | 0.0% | . | . | . | .
CC(=O)c1ccc(NC(=O)CN2CCCCCC2)cc1 | -37.1% | -7.6% | 10.3% | -5.9% | 1.0% | -14.8
COc1ccc(CN(C)C(=O)CCl)cc1 | 2.59µM* | 2.31µM* | ? | ? | ? | -98.2*
C[C@@H]1CN([C@H](C)CO)S(=O)(=O)c2ccc(Br)cc2O[C@H]1CN(C)S(C)(=O)=O | -2.2% | 4.7% | . | . | . | 3.7
CCc1nc2ccccc2c(=O)n1/N=C/c1ccc(Cl)cc1 | 16.4µM* | -29.6% | . | -54.1% | 0.0% | 7.4
Cc1ccc(-c2nn(CC(=O)NCc3ccccc3)c3c2cnc2ccc(F)cc23)cc1C | 3.1% | -29.1% | . | . | . | .
CCOC(=O)c1ccc(N2C(=O)c3n[nH]c(-c4cccs4)c3C2c2cccc(O)c2)cc1 (centres undefined) | 20.6µM* | 16.4µM* | . | . | . | .
CCN(Cc1ccccc1)C(=O)c1cc(-c2ccc(OC)c(OC)c2)nc2ccccc12 | ? | ? | 0.0% | -1.3% | ? | 4.7
COc1ccc(CNC(=O)C2CCN(c3nc4ccccc4[nH]3)CC2)c(OC)c1 | ? | 18.4µM* | . | . | . | .
Cc1ccc2c(c1)N(C(=O)CCC(=O)Nc1ccc(F)cc1F)CC(C)O2 (centres undefined) | 7.31µM* | 5.17µM* | . | . | . | .
O=C(Nc1ccc2c3c(cccc13)CC2)c1ccccc1 | ? | ? | . | . | . | 34.4
SMILES | DT40 TDP1 no CPT | DT40 TDP1 CPT | Chronic BCR inh | SW480 rereplic | MCF10A rerep | IL1B secr inh
COC(=O)c1c(NC(=O)CN2CCN(Cc3ccc4c(c3)OCO4)CC2)sc(C)c1C | ? | ? | -15.7% | ? | ? | -75.9*
COc1cccc(NC(=O)CC(C)S(=O)(=O)c2ccc3c(c2)NC(=O)CO3)c1 (centres undefined) | ? | -11.9% | . | . | . | .
COc1cc(Cn2c(-c3ccc(O)c(OC)c3)nc3ccccc32)ccc1O | ? | 0.1% | ? | -16.6% | 20.3% | -7.1
Cc1csc2c(NCCCN3CCOCC3)ncnc12 | 0.5% | 6.4% | 5.1% | -19.8% | 3.9% | 21.1
CC(=O)NCCNc1nc2cc(-c3ccsc3)sc2c(=O)n1C | -12.7% | -22.1% | . | . | . | 32.5
O=c1sc2ccccc2c(N2CCOCC2)c1[N+](=O)[O-] | 1.5% | 4.7% | 0.8% | -3.9% | 0.5% | 17.7
CS(=O)(=O)N1CCC(Oc2ccccc2C(=O)NCCCc2cccnc2)CC1 | -25.5% | -26.6% | -3.2% | 0.7% | -1.5% | 10.8
COc1ccc(CCNC(=O)C/C(C)=N/NC(=O)c2cnccn2)cc1 | 13.2% | -1.5% | ? | -6.8% | 3.3% | 5.2
CCOc1cc(CNCCCN2CCOCC2)ccc1OCC(=O)NC(C)(C)C | 0.9% | 0.8% | -0.4% | 4.6% | 2.9% | 9.9
Cn1c(-[n+]2c(-c3ccccc3)cc(-c3ccccc3)cc2-c2ccccc2)nc2cc([N+](=O)[O-])ccc21 | ? | ? | 26.7% | -3.7% | 0.7% | -6.4
Oc1c(C(c2ccc(Cl)cc2Cl)N2CCCC2)sc2nc(-c3ccco3)nn12 (centres undefined) | -21.6% | -7.3% | 22.7% | . | . | .
Cc1cc(-c2ccc(C(C)C)c(S(=O)(=O)Nc3cc(C)on3)c2)on1 | 11.3% | -2.8% | ? | 5.2% | 0.6% | 15.1
CC(C)Oc1ccc(CNC(=O)c2cc3ccccn3n2)cc1 | -25.3% | -29.2% | . | . | . | .
COc1cc(NC(=O)CNC(=O)Cn2cnc3sc(C)c(C)c3c2=O)cc(OC)c1OC | ? | -8.0% | . | . | . | 0.8
Cc1ccc(NC2CCCN(C(=O)CSc3ccncc3)C2)cc1C (centres undefined) | ? | -25.4% | 4.4% | ? | 4.0% | 1.5
CCOC(=O)c1c(-c2ccccc2)csc1NC(=O)CSc1nnc(C)s1 | ? | 23.1µM* | -0.9% | -9.1% | ? | -29.9
CC1(C)CC(=O)C2=C(C1)OC(N)=C(C#N)C2c1cn(-c2ccccc2)nc1-c1ccccc1 (centres undefined) | ? | ? | ? | 4.8% | ? | -53.8*
Cc1ccnc(NC(=O)C2CCN(S(=O)(=O)c3cccc4nsnc34)CC2)c1 | -7.3% | -5.7% | 0.0% | 9.9% | ? | -53.1*
